Results published in PubChem BioAssay (NCI).
This is part of a sample that, as a whole, favours compounds with a hit. Of some 79,000 tested, about 15% had one in any assay. A number with no mark means an inactive call. The source made the active and inactive calls. No stated cut-off is given here; in the data, active means growth inhibition above about 70%; inactive means the rest.

Assay: NCI Yeast Anticancer Drug Screen. Data for the wt1 strain (AID 149);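 further: 0% = growth of vehicle-treated wt1 cultures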
Conditions: S. cerevisiae wt1 strain (SPY 50644) growth inhibition, active compounds read high
Protocol: Growth inhibition of yeast strains with defined genetic alterations is measured as a screen for potential anti-cancer activity. Selected strains with alterations in DNA damage repair or cell cycle control were exposed to compounds and growth inhibition was measured relative to vehicle treated controls. The strain used in this assay is wt1

Row | Structure (SMILES) | growth inhibition (at 1.2 µM) [%] | growth inhibition (at 3.7 µM) [%] | growth inhibition (at 11.0 µM) [%] | growth inhibition (at 33.0 µM) [%] | growth inhibition (at 100.0 µM)
1 | C=C1C(=O)OC2CC1C(OC(C)=O)C/C(C)=C/CC/C(C)=C\CCC2(C)O (stereo not given) | 3 | 11 | 13 | 30 | 85% (active)
2 | CCN(CC)Cc1cc(Nc2c3ccccc3nc3c2[nH]c2ccccc23)cc(CN(CC)CC)c1O | 1 | 2 | -1 | 0 | 3%
3 | Nc1nc2ccc(NCc3ccc(C(=O)NC(CCC(=O)O)C(=O)O)cc3)cc2c(=O)[nH]1 (stereo not given) | -6 | -17 | -19 | 3 | 55%
4 | CN1C(=O)c2ccc3ccccc3c2C1=O | 2 | 3 | 17 | 25 | 25%
5 | NC1CCCCC1N.Nc1c(N=Nc2ccc(-c3ccc(N=Nc4cc(S(=O)(=O)[O-])c5ccccc5c4N)cc3)cc2)cc(S(=O)(=O)[O-])c2ccccc12.[OH3+].[OH3+].[Pt+4] | 1 | -43 | 26 | 35 | 92% (active)
6 | Oc1ccc(SCc2ccc(NCc3ccccc3)cc2)cc1 | -32 | -35 | -52 | -4 | 91% (active)
7 | CCOC(=O)[C@H]1Nc2ccc(OC)cc2C2c3ccccc3CC21 (stereo not given in full) | -29 | -27 | -25 | 50 | 90% (active)
8 | CC(C)OC(=O)c1ccc(CCc2cc(O)c(Br)cc2O)cc1 | 26 | 33 | 45 | 27 | 98% (active)
